TGFb inhibitor = qHTS for Inhibitors of TGF-b. HepG2 CAGA-GFP TGF-b/SMAD3 reporter, GFP fluorescence, 18 h; TGF-beta stimulated, 500 pg/mL final. AID 588855, 2011. 410,000 tested, 1.2% active. Potency, µM (titrated, usually from 46.1 µM), inactives show at the top dose activity, negative = inhibition, hits mostly inhibitors; note: potency is the fitted concentration of half-maximal effect; % is set by controls: 0 for no effect and ±100 for the full control effect; nearly all actives have a fitted effect of over 65% in size
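First, reporter cells (HEPG2 CAGA-GFP) rested 2 h at 37 degrees C. Next, compounds were pinned in and TGF-beta added to 500 pg/mL final. After 18 h, GFP was imaged per cell and summed per well.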
DT40 TDP1 no CPT = qHTS for Inhibitors of human tyrosyl-DNA phosphodiesterase 1 (TDP1): qHTS in cells in absence of CPT; DT40 Tdp1-/- hTDP1 cells, no CPT, ATP luminescence, 48 h; Potency, µM (highest dose often 46.2 µM), for inactives: at the highest dose activity change, negative = growth inhibition, hits mostly inhibitors; 420,000 tested, 15% active; note: potency is the fitted concentration of half-maximal effect; % is set by controls: 0 for no effect and ±100 for the full control effect; nearly all actives have a fitted effect of over 55% in size
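No-CPT arm: Tdp1-/-;hTDP1 DT40 cells (400/well) plus compounds, incubated ≥48 hr at 37 °C. Readout CellTiter-Glo luminescence.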
IL1B secr inh = qHTS for Inhibitors of Inflammasome Signaling: IL-1-beta AlphaLISA Primary Screen; activity change, % at 57.5 µM; THP-1 LPS/ATP IL-1B secretion, AlphaLISA, 16 h; hits give low values; 360,000 tested, 4.7% active; in the data active = activity change below about -50%; inconclusive = mostly about -30% to -49%; note: % is set by controls: 0 for no effect and ±100 for the full control effect
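Secreted IL-1B measured by AlphaLISA bead assay after 16 h compound exposure of THP-1 cells; compounds (final up to 57.5 uM) added 1 h before LPS (250 ng/mL) and ATP (1.25 mM) stimulation; lower signal means less secretion.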
ASM inhibitor = Inhibitors of Secretory Acid Sphingomyelinase (S-ASM): qHTS; Potency, µM (top dose mostly 57.5 µM), inactives show top-dose activity change, negative = inhibition, most hits filed as inhibitors; 340,000 tested, 0.006% active; Sphingomyelin phosphodiesterase (Homo sapiens), P17405; placental ASM, HMU-PC fluorogenic substrate, 60 min; note: potency is the fitted concentration of half-maximal effect
Target sequence (P17405 47-631 limits assumed): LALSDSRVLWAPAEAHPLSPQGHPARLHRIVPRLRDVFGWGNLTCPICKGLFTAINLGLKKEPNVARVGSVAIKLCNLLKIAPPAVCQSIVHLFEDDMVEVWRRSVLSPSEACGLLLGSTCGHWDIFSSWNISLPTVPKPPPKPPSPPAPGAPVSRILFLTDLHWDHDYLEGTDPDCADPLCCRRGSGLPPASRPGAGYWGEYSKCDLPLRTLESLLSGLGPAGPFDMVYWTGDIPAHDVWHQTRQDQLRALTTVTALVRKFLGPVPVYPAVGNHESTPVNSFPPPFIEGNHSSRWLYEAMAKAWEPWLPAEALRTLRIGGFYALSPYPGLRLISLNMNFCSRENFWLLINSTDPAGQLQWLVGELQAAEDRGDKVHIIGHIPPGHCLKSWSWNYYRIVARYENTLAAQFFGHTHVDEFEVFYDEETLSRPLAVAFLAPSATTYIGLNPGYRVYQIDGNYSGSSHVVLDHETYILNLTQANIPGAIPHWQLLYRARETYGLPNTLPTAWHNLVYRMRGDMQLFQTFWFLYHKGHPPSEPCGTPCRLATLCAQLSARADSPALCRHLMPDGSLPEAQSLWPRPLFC
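HMU-PC0 cleavage (9 uM final) by human placental ASM, 60 min at 37 °C following 10 min compound exposure at RT; stopped at pH 10, fluorescence Ex 386/Em 447 nm.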
HepG2 tox = qHTS for Inhibitors of TGF-b: Cytotox Counterscreen; HepG2 CAGA-GFP viability, ATP luminescence, 18 h; Potency, µM (titrated, usually from 46.1 µM), inactives show top-dose activity change, negative = cytotoxicity, actives largely listed as cytotoxic; 410,000 tested, 0.76% active; AID 588856, 2011; note: potency is the fitted concentration of half-maximal effect
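CellTiter-Glo luminescence gave cytotoxicity after 18 hours at 37 degrees C. The cells were HepG2 CAGA-GFP in 1% FBS DMEM, stimulated with 500 pg/mL TGF-beta after compound addition. %Activity was normalised to no-cell wells (complete cell-killing) and DMSO (no toxicity), and curves were fitted and classified.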
DT40 TDP1 CPT = qHTS for Inhibitors of human tyrosyl-DNA phosphodiesterase 1 (TDP1): qHTS in cells in presence of CPT; chicken DT40 Tdp1-/-;hTDP1 cells + 20 nM CPT, ATP luminescence, 48 h; Potency, µM (highest dose often 46.2 µM), without a hit: at the top dose activity change, negative = growth inhibition, hits mostly inhibitors; 420,000 tested, 12% active; AID 686979, 2013; note: potency is the fitted concentration of half-maximal effect; % is set by controls: 0 for no effect and ±100 for the full control effect; nearly all actives have a fitted effect of over 55% in size
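Chicken DT40 Tdp1-/- cells complemented with human TDP1, 400 cells/well, exposed to compounds plus 20 nM camptothecin for at least 48 h at 37 C; viability read as ATP content by CellTiter-Glo luminescence.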
* marks the source's active call; other numbers are inactive results; i = inactive; ? = inconclusive; / = no result given; [ ] = remark or other dose. Most compounds without a hit are left out; they make up all but 19% or so of the library. Unless noted, calls come from the whole dose curve; as a rule, active = well fitted curve in the direction sought with a large enough effect; inconclusive = small, poorly fitted or top-dose-only effect, or another doubt; inactive = no such curve, though single readings can be large; an effect the other way counts as inactive or inconclusive.

SMILES	TGFb inhibitor	DT40 TDP1 no CPT	IL1B secr inh	ASM inhibitor	HepG2 tox	DT40 TDP1 CPT
Cc1ccc(C(=O)Cn2c(=N)n(CCN3CCOCC3)c3ccccc32)cc1	-20%	?	-4	-2%	-27%	?
CN(C)CCCN1C(=O)c2cccc3cccc(c23)C1=O	-29%	?	-89*	-2%	1%	?
Cc1ccc(CNC(=O)c2cnn(-c3ccc(F)cc3F)c2C2CCN(C(=O)OC(C)(C)C)CC2)cc1	?	?	/	/	-5%	?
CCOC(=O)c1cnc(-c2ccccc2)nc1Oc1ccc(OC)cc1	-2%	17%	6	2%	11%	-1%
O=C(OCc1cn([C@@H]2CN(C(=O)c3cccs3)[C@@H](c3ccc(Cl)cc3)C[C@H]2O)nn1)c1ccccc1	27%	?	29	/	2%	?
Cc1nc(CC(=O)Nc2nccs2)cs1	?	-11%	-7	2%	-25%	-9%
CC(=O)/C(C#N)=C1\NC(=O)C(Cc2ccc(C)c(C)c2)S1 (stereo unspecified)	11%	0.073µM*	59	5%	-36%	0.58µM*
COc1ccc(CN(C)CC(=O)Nc2ccccc2-c2ccccc2)c(OC)c1	?	18µM*	-51*	4%	-1%	?
CCc1nc2c(OCCc3cccc(OC)c3)cccn2c1N(C=O)Cc1ccccc1	-1%	?	?	/	-6%	?
CN(C)c1ccc(-c2csc(C(O)c3ccc(F)cc3)n2)cc1 (stereo unspecified)	-8%	?	-19	/	-33%	?
CCCCC[C@@H](C)N1C[C@@H](COCc2ccccc2)Oc2cc(N3CCC[C@@H]3COC)ccc2S1(=O)=O	/	16µM*	56	/	/	?
COc1ccc(-c2nc(CCNC(=O)c3ccco3)cs2)cc1OC	-18%	21µM*	-9	0%	-1%	?
COc1ccc(C(CNC(=O)COc2ccc(F)cc2Br)N2CCCC2)cc1 (stereo unspecified)	8%	?	-54*	7%	-25%	?
O=C(Cc1ccc(S(=O)(=O)N2CCOCC2)s1)N1CCN(S(=O)(=O)c2cccc(Cl)c2)CC1	-16%	16µM*	0	2%	0%	16µM*
COc1cccc(-c2ccc(O)c(CNCc3cccc(OC)c3OC)c2)n1	/	?	/	/	/	-5%[9.04 µM]
CCOCCCN1CN(Cc2ccco2)CNC1=S	1%	-2%	10	4%	9%	-5%
CCOC(=O)c1c(C=O)c(C)n(Cc2ccc(C)cc2)c1C	-9%	23µM*	-6	-11%	-27%	?
COc1ccccc1-c1cc(=O)c2c(O)ccc([N+](=O)[O-])c2o1	0%	5.2µM*	14	-3%	-21%	3.7µM*
COc1cccc(C2=N/C(=C\N(C)C)C(=O)O2)c1	8%	23µM*	-61*	-3%	-4%	?
COc1ccc(-c2nc3cnc(OC)nc3n(-c3ccc(OC)cc3)c2=O)cc1	/	0.92µM*	/	/	/	1.3µM*
C=CCNC(=S)N/N=C(\C)c1ccc(-n2ccnc2)cc1	-26%	-17%	?	-1%	-40%	-23%
O=C1/C(=C/c2cccnc2)Oc2cc(OS(=O)(=O)c3ccccc3)ccc21	?	16µM*	-6	-18%	-34%	?
CCc1cccc2c(-c3ccccc3)nc(SCC(=O)Nc3ccccc3OC)nc12	-16%	18µM*	/	/	-7%	?
Cc1ccc(N(CC(=O)NCc2ccco2)C(=O)CNS(=O)(=O)c2ccc(F)cc2)c(C)c1	-1%	-15%	-95*	4%	2%	-7%
CCOC(=O)C1=C(COC(=O)c2cc(OC)c(OC)c(OC)c2)NC(=O)NC1C (stereo unspecified)	24%	?	-5	/	-1%	-21%
SMILES	TGFb inhibitor	DT40 TDP1 no CPT	IL1B secr inh	ASM inhibitor	HepG2 tox	DT40 TDP1 CPT
O=C(C1COc2ccccc2O1)N1CCN(Cc2ccc(Br)cc2F)CC1 (stereo unspecified)	-27%	?	-63*	-4%	-27%	?
CCN1CCCc2cc(CN(CCN3CCOCC3)C(=S)Nc3cc(F)cc(F)c3)ccc21	-3%	21µM*	-13	3%	15%	?
CCC(=O)Nc1nnc(-c2ccco2)o1	17%	-12%	23	10%	20%	2%
COc1cccc(NC(=O)/C=C/c2ccc([N+](=O)[O-])cc2)c1	2%	-26%	-24	-1%	-12%	-9%
O=[N+]([O-])c1cc(-c2nc(-c3ccccc3)no2)ccc1N1CCCCC1	-8%	?	/	/	-7%	-17%
COc1cccc(NC(=O)CSc2nc3c(sc4ccccc43)c(=O)n2CCN(C)C)c1	?	?	-108*	117%	-1%	15µM*
O=C(NCCc1ccccc1)c1ccc(S(=O)(=O)N2CCCC2)cc1	-4%	-24%	4	5%	2%	-1%
CC(C)(C)c1ccc(S(=O)(=O)NCc2ccc(C(=O)NCc3ccccn3)cc2)cc1	-2%	18µM*	-2	3%	-7%	21µM*
S=C(NN=Cc1ccc2c(c1)OCO2)NN=Cc1ccc2c(c1)OCO2	-14%	23µM*	3	-4%	-27%	23µM*
CN(C)Cc1nc2ccccc2c(=O)n1Cc1nc(-c2cccc([N+](=O)[O-])c2)cs1	-16%	6.5µM*	-19	-2%	-3%	18µM*

Bioassay records (PubChem BioAssay)
